# Data published in PubChem BioAssay (EPA / NIEHS).
# Active and inactive are the calls of the source. How the source made its calls: active means hit-call score of the fitted dose curve at least 0.9, where 1 is the maximum; inactive means score below 0.9.
# Experiments:
# [1] = ATG_ERE_CIS: Attagene CIS-FACTORIAL HepG2 Assay for Estrogen Response Element (ERE) (AID 2282940); details: HepG2 ERE cis-reporter, Attagene RNA transcript; actives raise or lower the signal
# Procedure, shortened: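 HepG2, transient cis-reporter units, 24 h exposure. RNA isolated, oligo(dT) RT, reporter-specific PCR, FAM extension, HpaI cut, CE detection. Gain/loss-of-signal vs DMSO.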
# [2] = ATG_Ets_CIS: Attagene CIS-FACTORIAL HepG2 Assay for human Erythroblast Transformation Specific (ETS) (AID 2282941); details: HepG2 ETS cis-reporter transcription, actives raise or lower the signal
# Procedure, shortened: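 HepG2 cells transfected with multiple cis-regulated reporter units measuring endogenous ETS-driven transcription, 24 h after dosing. Reporter mRNA quantified by RT-PCR with capillary electrophoresis; bidirectional fit relative to DMSO.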
# [3] = target: Hepatocyte nuclear factor 3-beta (Homo sapiens) (UniProt Q9Y261); experiment: ATG_FoxA2_CIS: Attagene CIS-FACTORIAL HepG2 Assay for human Forkhead box A2 (FOXA2) (AID 2282942); details: HepG2 cis-reporter transcription factor activity, 24 h; actives raise or lower the signal
# Procedure, shortened: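 Cells: HepG2, transient multiplex reporter transfection. Exposure 24 h. Detection: reporter-specific RT-PCR, fluorescent labelling, restriction digest, capillary electrophoresis. Analysis: bidirectional curve fit, DMSO as negative control.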
# [4] = ATG_FoxO_CIS: Attagene CIS-FACTORIAL HepG2 Assay for human Forkhead box O (FoxO) (AID 2282943); details: HepG2 Attagene cis-reporter, FoxO element, mRNA; actives raise or lower the signal
# Procedure, shortened: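 Transfected HepG2 reporter cells exposed to test chemical for 24 h; reporter RNA measured by reverse transcription, PCR and fluorescent capillary electrophoresis; curves fitted for increases and decreases against DMSO.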
# [5] = ATG_GATA_CIS: Attagene CIS-FACTORIAL HepG2 Assay for human GATA Binding Protein (AID 2282944); details: HepG2 GATA cis-element reporter, Attagene multiplex mRNA; actives raise or lower the signal
# Procedure, shortened: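 DMSO serves as negative control and baseline for bidirectional fitting of reporter mRNA changes. HepG2 cells bearing transiently transfected cis-promoter reporters were exposed 24 h; transcripts detected via RT-PCR and capillary electrophoresis.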
# [6] = ATG_GLI_CIS: Attagene CIS-FACTORIAL HepG2 Assay for human Zinc Finger Protein GLI1 (AID 2282945); details: HepG2, Attagene cis-factorial reporter mRNA, GLI element; actives raise or lower the signal
# Procedure, shortened: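 Transiently transfected HepG2 cells report endogenous transcription factor activity via cis-element-driven reporter units. After 24 h compound exposure, reporter mRNA was measured by RT-PCR with capillary electrophoresis; bidirectional fitting against DMSO baseline.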
# [7] = ATG_GRE_CIS: Attagene CIS-FACTORIAL HepG2 Assay for human Glucocorticoid Response Elements (GRE) (AID 2282947); details: HepG2 GRE cis-reporter, Attagene multiplex mRNA; actives raise or lower the signal
# Procedure, shortened: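 Transiently transfected HepG2 cells carrying GRE cis-reporter units (endogenous TF activity) dosed 24 h; reporter mRNA quantified by RT-PCR, 6-FAM labelling, HpaI digestion and capillary electrophoresis. Bidirectional fit versus DMSO baseline.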
# [8] = ATG_ISRE_CIS: Attagene CIS-FACTORIAL HepG2 Assay for human Interferon Regulatory Factor 1 (IRF1) binding to an Interferon-Stimulated Response Element (ISRE) (AID 2282948); details: HepG2 ISRE cis-reporter (Attagene), mRNA transcription readout; actives raise or lower the signal
# Procedure, shortened: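 Transiently transfected HepG2 cells carrying cis-element reporter units, dosed 24 hours. Reporter mRNA quantified by RT-PCR, fluorescent primer extension, HpaI digestion and capillary electrophoresis. Bidirectional fitting relative to DMSO.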
# [9] = ATG_M_32_CIS: Attagene CIS-FACTORIAL HepG2 Assay for M32 Transcription Factor (Internal Marker) (AID 2282949); details: HepG2 Attagene cis-factorial M32 reporter, mRNA; actives raise or lower the signal;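 further: background control marker of the multiplexed CIS panel rather than a real target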
# Procedure, shortened: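 HepG2 cells transiently transfected with multiplexed cis-regulated reporter units, dosed 24 h. Reporter mRNA quantified by RT-PCR, 6-FAM labelling, HpaI digestion and capillary electrophoresis; bidirectional fit vs DMSO.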
# [10] = ATG_M_06_CIS: Attagene CIS-FACTORIAL HepG2 Assay for M06 Transcription Factor (Internal Marker) (AID 2282950); details: HepG2 Attagene CIS-FACTORIAL M06 internal marker reporter; actives raise or lower the signal
# Procedure, shortened: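 Fluorescence-labelled RT-PCR products from cis-promoter reporter units, cut with HpaI and resolved by capillary electrophoresis, give the signal. Cells are human HepG2, dosed for 24 h. Serves as background control, fitted relative to DMSO.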
# [11] = target: Hypoxia-inducible factor 1-alpha (Homo sapiens) (UniProt Q16665); experiment: ATG_HIF1a_CIS: Attagene CIS-FACTORIAL HepG2 Assay for human Hypoxia Inducible Factor 1 (HIF1A) (AID 2282951); details: HepG2 Attagene cis-factorial HIF1a reporter transcription; actives raise or lower the signal
# Procedure, shortened: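 HepG2, transient cis-reporter library, 24 h dosing. RNA → RT (oligo dT) → PCR → 6-FAM primer extension → HpaI → CE. Bidirectional curve fit vs DMSO.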
# [12] = target: Hepatocyte nuclear factor 6 (Homo sapiens) (UniProt Q9UBC0); experiment: ATG_HNF6_CIS: Attagene CIS-FACTORIAL HepG2 Assay for human Hepatocyte Nuclear Factor 6 (HNF6) (AID 2282952); details: HepG2 Attagene cis-factorial HNF6 reporter transcription; actives raise or lower the signal
# Procedure, shortened: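 HepG2 cells transiently transfected with cis-element-driven multiple reporter transcription units, dosed 24 h; reporter mRNA quantified by RT-PCR, FAM primer extension, HpaI digestion and capillary electrophoresis; bidirectional fit versus DMSO baseline.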
# [13] = target: Heat shock factor protein 1 (Homo sapiens) (UniProt Q00613); experiment: ATG_HSE_CIS: Attagene CIS-FACTORIAL HepG2 Assay for human Heat Shock Transcription Factor 1 (HSE) (AID 2282953); details: HepG2 HSE cis-reporter, Attagene RNA transcription; actives raise or lower the signal
# Procedure, shortened: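 After a 24 h incubation with test chemical, transfected HepG2 cells were harvested for RNA; reporter transcripts were measured by RT-PCR and capillary electrophoresis. Values reflect gain or loss of signal relative to DMSO.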
# [14] = ATG_MRE_CIS: Attagene CIS-FACTORIAL HepG2 Assay for human Metal Responsive Element (MRE) (AID 2282954); details: HepG2 MRE cis-reporter transcription, Attagene multiplex; actives raise or lower the signal
# Procedure, shortened: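 HepG2 cells transiently transfected with cis-element-driven reporter units; mRNA measured 24 h after dosing. Reporter transcripts quantified by RT-PCR, FAM labelling, HpaI digestion and capillary electrophoresis; bidirectional fit versus DMSO.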
# [15] = ATG_PBREM_CIS: Attagene CIS-FACTORIAL HepG2 Assay for human Phenobarbital-responsive Enhancer Module (PBREM) (AID 2282955); details: HepG2 PBREM cis-reporter, Attagene multiplexed transcription; actives raise or lower the signal
# Procedure, shortened: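 HepG2, transient MRTU transfection, 24 h dosing; RNA → oligo(dT) RT → PCR → 6-FAM extension → HpaI → CE. Bidirectional fit vs DMSO.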
# [16] = target: Paired box protein Pax-6 (Homo sapiens) (UniProt P26367); experiment: ATG_Pax6_CIS: Attagene CIS-FACTORIAL HepG2 Assay for human Paired Box 6 (PAX6) (AID 2282956); details: HepG2 CIS-FACTORIAL PAX6 reporter transcription, RNA readout; actives raise or lower the signal
# Procedure, shortened: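 HepG2 cells transiently transfected with cis-promoter-driven multiplexed reporter units sensing endogenous transcription factor activity; 24 h chemical exposure. Reporter mRNA quantified by RT-PCR, 6-FAM labelling, HpaI digestion and capillary electrophoresis; bidirectional fit versus DMSO baseline.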
# [17] = ATG_PXRE_CIS: Attagene CIS-FACTORIAL HepG2 Assay for human Pregnane X Receptor Element (PXRE) (AID 2282957); details: HepG2 Attagene CIS-FACTORIAL PXRE reporter, mRNA; actives raise or lower the signal
# Procedure, shortened: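 HepG2 cells transiently transfected with cis-regulated multiple reporter transcription units; endogenous factor activity measured as reporter mRNA 24 h after dosing. RT-PCR, fluorescent primer extension, HpaI digestion, capillary electrophoresis; bidirectional fit versus DMSO baseline.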
# [18] = ATG_RORE_CIS: Attagene CIS-FACTORIAL HepG2 Assay for human RAR-related Orphan Receptor Element (RORE) (AID 2282959); details: HepG2 Attagene cis-factorial RORE reporter, mRNA; actives raise or lower the signal
# Procedure, shortened: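 Multiplexed reporter assay measuring mRNA induction from a cis promoter element in transiently transfected HepG2 cells after 24 h treatment. Detection via RT-PCR and capillary electrophoresis fluorescence; DMSO serves as baseline.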
# [19] = ATG_PPRE_CIS: Attagene CIS-FACTORIAL HepG2 Assay for human Peroxisome Proliferator-activated Response Element (PPRE) (AID 2282958); details: HepG2 PPRE cis-element reporter, Attagene transcription factor profiling; actives raise or lower the signal
# Procedure, shortened: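 Transcript-level reporter induction in transfected HepG2 cells after 24 h chemical exposure, quantified by fluorescence from RT-PCR products separated by capillary electrophoresis.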
# [20] = target: Bile acid receptor (Homo sapiens) (UniProt Q96RI1); experiment: ATG_IR1_CIS: Attagene CIS-FACTORIAL HepG2 Assay for human Nuclear Receptor Subfamily 1 Group H Member 4 (NR1H4), IR1 submotif (AID 2282946); details: IR1 reporter transcription, actives raise or lower the signal
# Procedure, shortened: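 HepG2 cells transiently transfected with multiple cis-promoter-driven reporter units to measure endogenous transcription factor activity; 24 h exposure. Reporter mRNA read by RT-PCR, FAM labelling, HpaI digestion and capillary electrophoresis. Bidirectional fit versus DMSO.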
# Sequence of Hepatocyte nuclear factor 6 (Homo sapiens) (Q9UBC0 whole entry, looked up): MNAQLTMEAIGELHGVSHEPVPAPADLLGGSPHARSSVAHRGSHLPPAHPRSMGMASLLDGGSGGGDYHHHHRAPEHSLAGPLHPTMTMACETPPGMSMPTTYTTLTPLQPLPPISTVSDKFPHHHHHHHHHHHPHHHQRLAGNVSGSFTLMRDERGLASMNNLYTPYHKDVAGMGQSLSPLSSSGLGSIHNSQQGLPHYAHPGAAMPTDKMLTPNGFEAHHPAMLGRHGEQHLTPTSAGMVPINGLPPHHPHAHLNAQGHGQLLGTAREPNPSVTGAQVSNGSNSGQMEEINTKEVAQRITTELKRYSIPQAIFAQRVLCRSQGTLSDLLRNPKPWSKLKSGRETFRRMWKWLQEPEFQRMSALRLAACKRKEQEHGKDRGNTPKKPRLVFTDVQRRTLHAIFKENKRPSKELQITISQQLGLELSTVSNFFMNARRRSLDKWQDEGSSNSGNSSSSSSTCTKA
# Sequence of Paired box protein Pax-6 (Homo sapiens) (P26367 whole entry, looked up): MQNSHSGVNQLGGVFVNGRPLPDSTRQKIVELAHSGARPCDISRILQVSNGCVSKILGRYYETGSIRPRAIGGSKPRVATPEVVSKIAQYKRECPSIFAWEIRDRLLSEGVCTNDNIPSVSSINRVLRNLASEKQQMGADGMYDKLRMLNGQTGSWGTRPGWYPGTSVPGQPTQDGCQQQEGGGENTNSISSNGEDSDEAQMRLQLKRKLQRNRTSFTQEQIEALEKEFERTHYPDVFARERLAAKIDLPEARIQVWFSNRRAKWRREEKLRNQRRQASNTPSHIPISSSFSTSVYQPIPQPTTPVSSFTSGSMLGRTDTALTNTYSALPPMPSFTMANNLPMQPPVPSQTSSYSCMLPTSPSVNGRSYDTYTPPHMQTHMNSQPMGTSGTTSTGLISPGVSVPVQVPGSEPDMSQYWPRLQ
# Sequence of Hepatocyte nuclear factor 3-beta (Homo sapiens) (Q9Y261 whole entry, looked up): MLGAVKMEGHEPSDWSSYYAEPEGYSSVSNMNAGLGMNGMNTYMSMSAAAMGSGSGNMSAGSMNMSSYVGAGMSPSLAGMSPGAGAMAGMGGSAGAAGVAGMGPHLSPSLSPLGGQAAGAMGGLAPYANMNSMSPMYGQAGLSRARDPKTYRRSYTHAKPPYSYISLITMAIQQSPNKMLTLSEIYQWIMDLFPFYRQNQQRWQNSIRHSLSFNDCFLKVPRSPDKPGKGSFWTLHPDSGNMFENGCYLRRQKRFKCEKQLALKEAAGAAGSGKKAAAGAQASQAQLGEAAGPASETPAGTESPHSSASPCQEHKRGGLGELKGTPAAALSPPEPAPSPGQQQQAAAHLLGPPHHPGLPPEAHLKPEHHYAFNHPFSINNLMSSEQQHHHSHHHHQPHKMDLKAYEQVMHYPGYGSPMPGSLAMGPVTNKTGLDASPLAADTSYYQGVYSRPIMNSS
# Sequence of Hypoxia-inducible factor 1-alpha (Homo sapiens) (Q16665 whole entry, looked up): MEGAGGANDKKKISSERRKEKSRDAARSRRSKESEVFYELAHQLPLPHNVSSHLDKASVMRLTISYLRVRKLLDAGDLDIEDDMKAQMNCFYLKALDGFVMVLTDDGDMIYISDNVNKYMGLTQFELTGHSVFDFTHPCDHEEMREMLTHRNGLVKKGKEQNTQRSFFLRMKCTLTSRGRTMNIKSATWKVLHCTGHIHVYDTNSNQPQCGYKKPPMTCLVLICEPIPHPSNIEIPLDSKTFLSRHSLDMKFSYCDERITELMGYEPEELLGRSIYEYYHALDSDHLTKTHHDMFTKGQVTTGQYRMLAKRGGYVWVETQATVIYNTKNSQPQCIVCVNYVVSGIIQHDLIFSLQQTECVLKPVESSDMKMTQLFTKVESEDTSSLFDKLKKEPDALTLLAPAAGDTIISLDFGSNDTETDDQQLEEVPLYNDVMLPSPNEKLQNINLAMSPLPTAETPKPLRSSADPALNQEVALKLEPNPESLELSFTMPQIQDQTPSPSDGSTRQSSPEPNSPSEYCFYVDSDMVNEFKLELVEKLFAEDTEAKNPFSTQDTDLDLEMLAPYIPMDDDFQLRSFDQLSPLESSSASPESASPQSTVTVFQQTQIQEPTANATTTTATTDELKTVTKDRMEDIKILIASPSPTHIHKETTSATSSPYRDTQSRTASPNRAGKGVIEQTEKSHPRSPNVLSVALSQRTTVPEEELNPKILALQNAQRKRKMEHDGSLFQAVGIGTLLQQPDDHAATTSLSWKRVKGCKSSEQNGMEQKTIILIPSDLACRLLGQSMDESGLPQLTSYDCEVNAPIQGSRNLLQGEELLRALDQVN
# Sequence of Heat shock factor protein 1 (Homo sapiens) (Q00613 whole entry, looked up): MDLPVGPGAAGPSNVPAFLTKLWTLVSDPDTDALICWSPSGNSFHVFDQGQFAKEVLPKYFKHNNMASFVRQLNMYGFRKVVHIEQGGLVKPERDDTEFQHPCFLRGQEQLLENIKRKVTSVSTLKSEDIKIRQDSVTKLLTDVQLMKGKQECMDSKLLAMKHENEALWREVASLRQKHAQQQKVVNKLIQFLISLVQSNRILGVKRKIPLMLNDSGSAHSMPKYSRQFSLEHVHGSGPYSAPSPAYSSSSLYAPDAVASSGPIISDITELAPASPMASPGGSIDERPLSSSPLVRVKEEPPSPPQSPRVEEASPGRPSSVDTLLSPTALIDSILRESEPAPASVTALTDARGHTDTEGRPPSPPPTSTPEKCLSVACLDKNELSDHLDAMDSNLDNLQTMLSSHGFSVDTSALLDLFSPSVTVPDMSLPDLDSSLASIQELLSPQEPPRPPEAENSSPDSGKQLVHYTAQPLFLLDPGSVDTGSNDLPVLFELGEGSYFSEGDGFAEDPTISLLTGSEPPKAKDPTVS
# Sequence of Bile acid receptor (Homo sapiens) (Q96RI1 whole entry, looked up): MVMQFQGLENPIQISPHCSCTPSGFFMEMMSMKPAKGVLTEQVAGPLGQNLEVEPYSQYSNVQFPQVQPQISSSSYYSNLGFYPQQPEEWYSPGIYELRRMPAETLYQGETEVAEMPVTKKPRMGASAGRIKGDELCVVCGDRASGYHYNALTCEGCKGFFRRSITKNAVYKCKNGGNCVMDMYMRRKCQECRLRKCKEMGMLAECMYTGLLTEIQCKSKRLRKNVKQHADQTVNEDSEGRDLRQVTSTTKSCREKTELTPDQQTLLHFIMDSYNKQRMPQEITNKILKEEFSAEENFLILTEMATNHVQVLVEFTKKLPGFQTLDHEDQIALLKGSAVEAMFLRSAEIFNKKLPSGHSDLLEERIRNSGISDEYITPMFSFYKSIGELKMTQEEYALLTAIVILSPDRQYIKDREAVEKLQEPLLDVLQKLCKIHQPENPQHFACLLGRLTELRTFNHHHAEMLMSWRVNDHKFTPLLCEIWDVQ
structure (smiles),measurement,setting,value
C=CCCl,outcome,[1],inactive
same,outcome,[2],inactive
same,outcome,[3],inactive
same,outcome,[4],inactive
same,outcome,[5],inactive
same,outcome,[6],inactive
same,outcome,[7],inactive
same,outcome,[8],inactive
same,outcome,[9],inactive
same,outcome,[10],inactive
same,outcome,[11],inactive
same,outcome,[12],inactive
same,outcome,[13],inactive
same,outcome,[14],inactive
same,outcome,[15],inactive
same,outcome,[16],inactive
same,AC50,[17],100 µM (active)
same,outcome,[18],inactive
O=C(NC(=O)c1c(F)cccc1F)Nc1cc(Cl)c(OC(F)(F)C(F)C(F)(F)F)cc1Cl (stereo unspecified),outcome,[1],inactive
same,outcome,[2],inactive
same,outcome,[3],inactive
same,outcome,[4],inactive
same,outcome,[5],inactive
same,outcome,[6],inactive
same,outcome,[7],inactive
same,outcome,[8],inactive
same,outcome,[9],inactive
same,outcome,[10],inactive
same,outcome,[11],inactive
same,outcome,[12],inactive
same,outcome,[13],inactive
same,outcome,[14],inactive
same,outcome,[15],inactive
same,outcome,[16],inactive
same,outcome,[17],inactive
same,outcome,[18],inactive
O=C(Cl)OCCOCCOC(=O)Cl,outcome,[1],inactive
same,outcome,[2],inactive
same,outcome,[3],inactive
same,outcome,[4],inactive
same,outcome,[5],inactive
same,outcome,[6],inactive
same,outcome,[7],inactive
same,outcome,[8],inactive
same,outcome,[9],inactive
same,outcome,[10],inactive
same,outcome,[11],inactive
same,outcome,[12],inactive
same,outcome,[14],inactive
same,outcome,[15],inactive
same,outcome,[16],inactive
same,outcome,[17],inactive
same,outcome,[18],inactive
Cc1c([N+](=O)[O-])c(C)c([N+](=O)[O-])c(C(C)(C)C)c1[N+](=O)[O-],AC50,[1],23.7 µM (active)
same,outcome,[2],inactive
same,outcome,[3],inactive
same,outcome,[4],inactive
same,outcome,[5],inactive
same,outcome,[6],inactive
same,outcome,[7],inactive
same,AC50,[8],22.5 µM (active)
same,outcome,[9],inactive
same,outcome,[10],inactive
same,outcome,[11],inactive
same,outcome,[12],inactive
same,outcome,[13],inactive
same,AC50,[14],64.1 µM (active)
same,outcome,[15],inactive
same,outcome,[16],inactive
same,outcome,[19],inactive
same,outcome,[18],inactive
CCCCN(CCCCO)N=O,AC50,[1],3.06 µM (active)
same,outcome,[2],inactive
same,outcome,[3],inactive
same,outcome,[4],inactive
same,outcome,[5],inactive
same,outcome,[6],inactive
same,outcome,[7],inactive
same,outcome,[8],inactive
same,outcome,[9],inactive
same,outcome,[10],inactive
same,outcome,[11],inactive
same,outcome,[12],inactive
same,outcome,[13],inactive
same,outcome,[15],inactive
same,outcome,[16],inactive
same,AC50,[17],35.3 µM (active)
same,outcome,[18],inactive
Clc1cc(C(Cl)(Cl)Cl)cnc1Cl,outcome,[1],inactive
same,outcome,[2],inactive
same,outcome,[3],inactive
same,outcome,[5],inactive
same,outcome,[6],inactive
same,outcome,[20],inactive
same,AC50,[8],9.08 µM (active)
same,outcome,[9],inactive
same,outcome,[10],inactive
same,AC50,[11],9 µM (active)
same,outcome,[12],inactive
same,outcome,[13],inactive
same,AC50,[14],9.1 µM (active)
same,AC50,[16],8.8 µM (active)
same,AC50,[17],8.47 µM (active)
same,outcome,[19],inactive
same,outcome,[18],inactive
NNCCO,AC50,[1],25.4 µM (active)
same,outcome,[2],inactive
same,outcome,[3],inactive
same,outcome,[4],inactive
same,outcome,[5],inactive
same,outcome,[6],inactive
same,outcome,[8],inactive
same,outcome,[9],inactive
same,outcome,[11],inactive
same,outcome,[12],inactive
same,outcome,[13],inactive
same,outcome,[14],inactive
same,outcome,[16],inactive
same,outcome,[17],inactive
same,AC50,[18],25.4 µM (active)
CNC(=O)CSP(=O)(OC)OC,outcome,[1],inactive
same,outcome,[2],inactive
same,outcome,[3],inactive
same,outcome,[5],inactive
same,outcome,[6],inactive
same,outcome,[20],inactive
same,outcome,[7],inactive
same,outcome,[8],inactive
same,outcome,[9],inactive
same,outcome,[11],inactive
same,outcome,[12],inactive
same,outcome,[13],inactive
same,outcome,[15],inactive
same,outcome,[16],inactive
same,outcome,[17],inactive
same,outcome,[19],inactive
